Bioassay records: PubChem, National Center for Advancing Translational Sciences (NCATS)
TbPYK inhibitor – qHTS of Trypanosoma Brucei Inhibitors; pyruvate kinase (Trypanosoma brucei), Q57TT1; TbPYK enzyme, Kinase-Glo Plus ATP luminescence, 45 min; Potency, µM (titrated, usually from 76.8 µM), for the others: top-dose activity, negative = inhibition, most hits filed as inhibitors; 410,000 tested, 0.12% active; also: potency is read from the fitted curve at half-maximal effect; % is scaled to controls: 0 for no effect and ±100 for the full control effect; nearly all actives have a fitted effect of over 50% in size
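Luminescent Kinase-Glo Plus end-point after 45 min room-temperature reaction of T. brucei pyruvate kinase started with 130 uM ADP (final). Buffer TEA 50 mM pH 7.2 with KCl, MgCl2, BSA, Tween-20; titration-based qHTS with fitted concentration-effect curves.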
Cycloheximide cs – Cycloheximide Counterscreen for Small Molecule Inhibitors of Shiga Toxin. cell reporter, cycloheximide protein synthesis inhibition counterscreen. max response, %. 300,000 tested, 12% active; in the data active = max response mostly above about 13%, no sharp cut-off; inactive = mostly below about 14%; also: read at 38.3 µM for the half of the compounds with a filed dose; 0% is about no effect
RE007 growth inh – qHTS Assay for Inhibitors of the HIV-1 protein Vpr; S. pombe RE007 Vpr strain, BacTiter-Glo ATP luminescence, 24 h; Potency, µM (top dose mostly 92.2 µM), without a hit: at the top dose activity change, negative = less growth, actives largely listed as inhibitors; 360,000 tested, 0.21% active; AID 651644, 2012; active = well fitted falling curve with a large enough effect; inconclusive = small, poorly fitted or top-dose-only effect; inactive = no such curve, though single readings can be large or run the other way; also: potency is read from the fitted curve at half-maximal effect; % is scaled to controls: 0 for no effect and ±100 for the full control effect; nearly all actives have a fitted effect of over 50% in size
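Fission yeast RE007 carrying one integrated HIV-1 vpr copy, seeded at OD 0.01 in PMG+AL medium with 23 nL pinned compound. Grown 24 h at 30 degrees; viability read by BacTiter-Glo luminescence after 5 min.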
LmPK inh – qHTS Assay for Inhibitors of Leishmania Mexicana Pyruvate Kinase (LmPK); Potency, µM (series often up to 57.5 µM), inactives show at the highest dose activity change, negative = inhibition, actives largely listed as inhibitors; 290,000 tested, 0.37% active; Q27686; purified LmPK, Kinase-Glo ATP luminescence, 1 h; AID 1721, 2009; also: potency is read from the fitted curve at half-maximal effect; % is scaled to controls: 0 for no effect and ±100 for the full control effect
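Pyruvate kinase activity monitored as ATP production (luciferase luminescence). Conditions: 0.1 nM enzyme, 0.5 mM PEP, 0.1 mM ADP, 1 h, RT; normalized against uninhibited and no-enzyme wells.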
Shiga inhibitor – A qHTS for Small Molecule Inhibitors of Shiga Toxin; Vero cells, Shiga toxin protein synthesis inhibition reporter; inhibition, % at 38.7 µM; 290,000 tested, 9.2% active; AID 2315, 2010; in the data active = inhibition mostly above about 28%, no sharp cut-off; inactive = mostly below about 43%; also: 0% is about no effect
FBPA Giardia inh – qHTS Assay for Inhibitors of Fructose-1,6-bisphosphate Aldolase from Giardia Lamblia; Potency, µM (highest dose often 59.6 µM), for inactives: top-dose activity, negative = inhibition, hits mostly inhibitors; 290,000 tested, 0.71% active; purified Giardia FBPA; AID 2451, 2010; A8B2U2; also: potency is read from the fitted curve at half-maximal effect; % is scaled to controls: 0 for no effect and ±100 for the full control effect; nearly all actives have a fitted effect of over 55% in size
Target sequence (A8B2U2 whole entry, looked up): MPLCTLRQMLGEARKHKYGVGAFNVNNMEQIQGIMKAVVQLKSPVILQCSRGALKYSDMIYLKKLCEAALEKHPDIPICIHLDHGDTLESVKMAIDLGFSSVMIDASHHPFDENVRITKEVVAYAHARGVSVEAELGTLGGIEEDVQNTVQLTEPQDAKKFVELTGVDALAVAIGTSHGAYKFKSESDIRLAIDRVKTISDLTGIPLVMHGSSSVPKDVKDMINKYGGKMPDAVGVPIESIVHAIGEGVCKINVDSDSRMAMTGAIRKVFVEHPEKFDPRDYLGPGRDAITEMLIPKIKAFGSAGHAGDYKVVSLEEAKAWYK
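40 nM FBPA preincubated 10 min at RT with compound (up to 57.5 uM final), then substrate plus GAPDH/TPI/NAD/arsenate coupling and diaphorase/resazurin added. Fluorescence read after 20 min at RT, 525/598 nm.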
The depositor's hits bear a star; [ ] = remark or other dose. Only a selection was taken, and hits are over-represented in it overall. Unless noted, calls follow the shape of the dose curve; as a rule, active = well fitted curve in the direction sought with a large enough effect; inconclusive = small, poorly fitted or top-dose-only effect, or another doubt; inactive = no such curve, though single readings can be large; an effect the other way counts as inactive or inconclusive.

Screening CCOC(=O)c1c(Oc2ccc(C(C)=O)cc2)nnc(-c2ccccc2)c1-c1ccccc1 returned TbPYK inhibitor 0%.
Cc1cc(C)c(NC(=O)Cn2c(=O)n(CCc3ccccc3)c(=O)c3ccccc32)c(C)c1 was read as TbPYK inhibitor 1%.
`CC(=O)Nc1ccc(S(=O)(=O)Nc2ccc3c(c2)OCO3)cc1` gave TbPYK inhibitor 0%, Cycloheximide cs -3, RE007 growth inh 0%, LmPK inh -4%, Shiga inhibitor -8 and FBPA Giardia inh 8%.
COc1ccc(C2=NN(CN3C(=O)C(=O)c4ccccc43)C(c3ccc(Br)cc3)C2)cc1 (stereo not given) was read as TbPYK inhibitor 2%, Cycloheximide cs 32*, RE007 growth inh -2%, LmPK inh 2%, Shiga inhibitor 46 and FBPA Giardia inh 1%.
COc1cccc(OCCSc2nc(N)cc(N)n2)c1 was read as TbPYK inhibitor 1%, Cycloheximide cs 38*, RE007 growth inh -9%, LmPK inh -17%, Shiga inhibitor 81 and FBPA Giardia inh -5%.
`Brc1cccc(Cn2c(-c3cncs3)nc3ccccc32)c1` gave TbPYK inhibitor 4%, Cycloheximide cs 12, RE007 growth inh -1%, LmPK inh 7%, Shiga inhibitor 32* and FBPA Giardia inh 7%.
Screening CCOC(=O)c1c(C)[nH]c(CCC(=O)NCc2ccc(OC)c(OC)c2)c1C returned TbPYK inhibitor -2%.
Screening COc1ccc2c(c1)O[C@@H](c1ccc3c(c1)OCO3)[C@H](OC(=O)N[C@H](C)C1CCCCC1)C2=O returned FBPA Giardia inh -3%.
`C=CCSc1nsc(N)n1` gave TbPYK inhibitor 4%, Cycloheximide cs -2, RE007 growth inh -8%, LmPK inh -3%, Shiga inhibitor -9 and FBPA Giardia inh -10%.
Screening Cn1ccnc1SCC(=O)c1ccc2ccccc2c1 returned TbPYK inhibitor -12%, Cycloheximide cs 39*, RE007 growth inh -18%, LmPK inh -3%, Shiga inhibitor 88* and FBPA Giardia inh -8%.
`COc1ccc(Oc2nccc(-c3ccc(F)cc3)c2C#N)cc1` gave TbPYK inhibitor -3%, Cycloheximide cs -1, RE007 growth inh 10%, LmPK inh 2%, Shiga inhibitor -2 and FBPA Giardia inh 1%.
Fc1cccc(-c2nc(-c3ccncc3)no2)c1 was read as TbPYK inhibitor -7%.
Screening Cc1ccc(N2C(=O)C3C4C=CC(CNC(=S)N5CCN(c6ccccc6)CC5)(O4)C3C2=O)cc1 (stereo not given) returned TbPYK inhibitor -16%, Cycloheximide cs -5, RE007 growth inh 5.6µM*, LmPK inh 9%[11.5 µM], Shiga inhibitor -19 and FBPA Giardia inh -4%.
Screening CC(C)c1ccc(C(=O)NNC(=O)C2C3CCC(C3)C2C(=O)O)cc1 (stereo not given) returned Cycloheximide cs 39*, LmPK inh -6% and Shiga inhibitor 101*.
Screening CCc1nc2ccc(C(=O)N(C)CCN(C)C)cn2c1N(C)CCC(C)C returned TbPYK inhibitor -2% and RE007 growth inh -9%[18.4 µM].
`CCC1=[N+](CC(=O)c2ccc(C)cc2)CCn2cccc21` gave TbPYK inhibitor -6%, Cycloheximide cs 24*, RE007 growth inh -16%, LmPK inh 0%, Shiga inhibitor 48 and FBPA Giardia inh -5%.
Screening CCOC(=O)c1ccc(NC(=O)CSCc2ccco2)cc1 returned TbPYK inhibitor -5%, Cycloheximide cs 13*, RE007 growth inh 0%, LmPK inh 5%, Shiga inhibitor 32* and FBPA Giardia inh -27%.
Screening C=CCSc1nc(N)c2c(C)c(C)sc2n1 returned TbPYK inhibitor 4%, Cycloheximide cs 11*, RE007 growth inh -11%, LmPK inh 8%, Shiga inhibitor 29 and FBPA Giardia inh -4%.
For Cc1ccccc1OCC(=O)N/N=C/C=C/c1ccccc1 the results were TbPYK inhibitor 3%, Cycloheximide cs -3, RE007 growth inh -15%, LmPK inh 2%, Shiga inhibitor 10 and FBPA Giardia inh 2%.
`O=c1c(-c2cccc(Cl)c2)nc2cncnc2n1Cc1ccc(F)cc1` gave TbPYK inhibitor 2% and FBPA Giardia inh -10%.
`O=C1NC[C@H](Cc2ccccc2)N(C[C@@H]2CCCN2C[C@H](Cc2ccccc2)N2C[C@H](Cc3ccc(O)cc3)N(CCc3ccccc3)C(=O)C2=O)C1=O` gave TbPYK inhibitor -1% and RE007 growth inh -2%.
`CCCCCC(=O)Nc1sc(C)c(C)c1C#N` gave TbPYK inhibitor inconclusive, Cycloheximide cs 42*, RE007 growth inh -15%, LmPK inh 1%, Shiga inhibitor active and FBPA Giardia inh -4%.
For Clc1ccc(-c2nc(-c3ccccn3)no2)cc1Cl the results were TbPYK inhibitor 2%, Cycloheximide cs 66*, RE007 growth inh -18%, LmPK inh inconclusive, Shiga inhibitor 77* and FBPA Giardia inh 5%.
